This passage reports PBM binding z-score results from the supplement of paper PMC6555819.

Assay in all cases: PBM binding z-score (relative to random genomic background probes); higher = stronger binding; sequences stand for … in GC…GCGATTGACAGCGTAGAATGAAGG
Test [1] relates to RARb homodimer (NR concentration 270 nM). The method, boiled down:
(§1)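 Binding buffer was PBS pH 7.4 with 2% milk, 0.02% Triton X-100, 1 mM DTT, 0.2 mg/mL BSA and 0.4 mg/ml salmon testes DNA. In it, ligand-free nuclear receptor dimers were incubated 1 h on custom Agilent 4×180K protein-binding microarrays carrying double-stranded probes. Antibodies against each partner (one per run) detected binding, and z-scores were calculated against random background probes after regression normalization of scanned fluorescence.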

Test [2] relates to RARg:RXRa (NR concentration 270 nM, RXRa partner concentration 90 nM). The method in brief:
as §1

Test [3] relates to RARg homodimer (NR concentration 270 nM). The method, boiled down: as §1
Test [4] concerns RXRa DBDmut IVT, anti-RXR (DBD mutation: RXRa K156A/R161A, NR concentration 90 nM). The method, boiled down: as §1
The subject of test [5] is RXRa homodimer (NR concentration 180 nM). The method, boiled down: as §1
The subject of test [6] is THRa:RXRa (NR concentration 90 nM, RXRa partner concentration 90 nM). The method, boiled down: as §1
Test [7] has as its system THRa homodimer (NR concentration 90 nM). The method in brief:
as §1

Test [8] has as its system VDR homodimer (NR concentration 270 nM). The method in brief: as §1

With ATCGAAAGGTCGAAGGTGAGTATCCCCACCCGAA, the PBM binding z-score was determined as 2.43 in test [1]; 3.95 in test [2]; 3.71 in test [3]; 0.658 in test [4]; 4.73 in test [5]; 2.36 in test [6]. Besides, the PBM binding z-score came to 0.377 in test [7] and 0.132 in test [8].

As to CTACCAAGGTGACCAAGGTCGTTGATTACTATTC, the PBM binding z-score in test [1] came to 1.86; in test [2] it was 1.47; in test [3], 1.08; in test [4] it was 1.1; in test [5], 1.66; in test [6] it was 2.92. Moreover, the figures for the PBM binding z-score in test [7] and in test [8] were 1.76 and 2.06, respectively.

For CAAACTAGGTAACGAAAGGTCAAAGTCGAATGAC, the PBM binding z-score was determined as 4.76 in test [1]; 5.68 in test [2]; 5.08 in test [3]; 1.05 in test [4]; 6.35 in test [5]; 4 in test [6]. The PBM binding z-score in test [7] is 1.16; in test [8], 2.25.

Consider CCTACTGGGCCATTCCGAGGTCATTGATCATATG, for which the PBM binding z-score in test [1] was 3.36; in test [2], 3.43; in test [3], 2.28; in test [4], 1.08; in test [5] it was 2.86; in test [6] it was 3.68. The figures for the PBM binding z-score in test [7] and in test [8] were 3.62 and 4.08, respectively.

For GCTAGCAGGCCATTTGGGTCGCTCAATGACGGGC, the PBM binding z-score in test [1] is -0.128; in test [2], -0.381; in test [3], -0.146; in test [4] it was -0.286; in test [5], -0.42; in test [6], -0.00184. Also, the PBM binding z-score was -0.914 in test [7] and -0.635 in test [8].

On to CCTGCTAGGTCGATGGTCAGCTAAAGCAGCTCGC, for which the PBM binding z-score was 0.8 in test [1]; 0.222 in test [2]; 0.416 in test [3]; 0.224 in test [4]; -0.11 in test [5]; 0.103 in test [6]. Further, the PBM binding z-score in test [7] was -0.265; in test [8], -0.719.

For CCGACTCGGGCAGAAAGGTTACCATACCATCCGG, the PBM binding z-score in test [1] was 1.59; in test [2] it was 1.41; in test [3], 1.02; in test [4], -0.246; in test [5], 1.6; in test [6], 1.01. The PBM binding z-score in test [7] is -0.699; in test [8] it was -0.0904.
